{"source": "PubChem BioAssay"}
{"assay": "MM1S cell viability effects, profiling panel, calcein-AM fluorescence, 48 h, basal (AID 1165);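 also: viability of MM1S multiple myeloma cells under basal unstimulated conditions; test concentration not given here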", "conditions": "higher = more signal"}
{"smiles": "CCCCC(=C=CC[C@@H](O)c1cccc(OCCO)c1)CCO", "z-score": 0.859}
{"smiles": "C=CCOC(=O)[C@@H]1[C@H]2C(=O)O[C@H](c3ccccc3)[C@H](c3ccccc3)N2[C@H](c2ccc(OCCOC(=O)[C@H]3C[C@H]4C(=O)NCC(=O)N4[C@H]3c3ccc(O)cc3)cc2)[C@@]12C(=O)Nc1ccc(I)cc12", "z-score": -0.172}
{"smiles": "CN1C=C(C(=O)OCCS(C)(=O)=O)C(C(=O)OCCS(C)(=O)=O)=CC(CCCO)=CC1c1ccc(CN2CCCC2)cc1", "note": "(centres undefined)", "z-score": 0.101}
{"smiles": "COCCOC(=O)N1C(=O)[C@@]2(c3cc(C#CC4(O)CCCCCC4)ccc31)[C@H](C(=O)N1CCc3cc(OC)c(OC)cc3C1)[C@H]1C(=O)O[C@H](c3ccccc3)[C@H](c3ccccc3)N1[C@@H]2c1ccc(O)cc1", "z-score": -1.06}
{"smiles": "O=C1O[C@@H](c2ccccc2)[C@@H](c2ccccc2)N2[C@@H](c3ccc(OCCO)cc3)[C@]3(C(=O)Nc4ccc(C#CCCO)cc43)[C@@H](C(=O)Nc3nc4ccccc4s3)[C@H]12", "z-score": -0.267}
{"smiles": "COCCCNC(=O)[C@@H]1c2ccccc2C(=O)N(C2CCCCC2)[C@H]1c1ccc(CO)cc1", "z-score": 0.777}
{"smiles": "C=CC[C@]1(C(=O)NCc2ccccc2)COC(c2ccc(OCCCO)cc2)=N1", "z-score": -2.01}
{"smiles": "CN(C)CCCNC(=O)[C@@]1(Cc2ccccc2I)c2ccccc2C(=O)N(Cc2ccccc2)[C@H]1c1ccc(CO)cc1", "z-score": -3.73}
{"smiles": "COc1cccc(OC)c1C(=O)O[C@H]1[C@@H]2OC(=O)[C@H](Cc3cccc(Br)c3)C/C=C/C[C@@H](Cc3cccc(Br)c3)C(=O)O[C@H]2[C@@H](OC)O[C@@H]1CO", "z-score": -2.6}
{"smiles": "[N-]=[N+]=NCc1ccccc1C[C@]1(C(=O)NCc2ccccc2)N=C(c2ccc(OCCCO)cc2)O[C@H]1c1ccccc1CN=[N+]=[N-]", "z-score": -1.23}
{"smiles": "COCCOC(=O)N1C(=O)[C@@]2(c3cc(C#Cc4ccc(OC)cc4)ccc31)[C@H](c1ccc(OCCO)cc1)N1[C@H](c3ccccc3)[C@H](c3ccccc3)OC(=O)[C@H]1[C@@H]2C(=O)N1CCCCCCC1", "z-score": -0.0692}
{"smiles": "Cc1ccc(S[C@]2(C(=O)NC3CC3)CC(=O)N(Cc3cc(C(F)(F)F)cc(C(F)(F)F)c3)[C@@H]2c2ccc(CO)cc2I)cc1", "z-score": -2.53}
{"smiles": "CC1(C)OC[C@@]23C=C(Br)[C@@H](C[C@H]12)[C@@]1(CO1)C3=O", "z-score": -0.229}
{"smiles": "CCOC(=O)C1=CC[C@@H](c2ccccc2)N(S(=O)(=O)c2ccc(C)cc2)[C@H]1C#N", "z-score": -3.21}
{"smiles": "COc1ccccc1CN1C(=O)c2ccccc2[C@](Cc2ccccc2I)(C(=O)NCCCN(C)C)[C@@H]1c1ccc(CO)cc1", "z-score": -3.81}
{"smiles": "CCCC=C(CCC)[C@@H](NC(=O)c1ccco1)c1ccc(C(=O)OC)cc1", "z-score": -3.26}
{"smiles": "CC(C)(C)OC(=O)CC[C@]1(C(N)=O)N=C(c2ccc(OCCCO)cc2)O[C@H]1c1ccccc1CN=[N+]=[N-]", "z-score": -0.0887}
{"smiles": "COc1ccc(NN2C(C(O)c3cc(C(F)(F)F)cc(C(F)(F)F)c3)C=CC3C(=O)N(C4CCCCC4)C(=O)C32)cc1", "note": "(centres undefined)", "z-score": -0.167}
{"smiles": "COc1ccc(CCNC(=O)[C@@]2(C)c3ccccc3C(=O)N(Cc3cc(C(F)(F)F)cc(C(F)(F)F)c3)[C@H]2c2ccc(CO)cc2)cc1", "z-score": -2.16}
{"smiles": "CC(C)C(=C=CC[C@@H](O)c1ccc(OCCO)cc1)CCO", "z-score": 0.626}
{"smiles": "C=CCC(OC(C)=O)[C@@H]1[C@@H](N(Cc2cc3ccccc3o2)C(=O)c2ccc(-c3ccccc3)cc2)c2cc(OCCCO)ccc2N1C(=O)c1ccc2ccccc2n1", "note": "(some centres undefined)", "z-score": 0.479}
{"smiles": "CC(C)c1ccc(NN2C(C(O)C(C)C)C=CC3C(=O)N(c4ccccc4)C(=O)C32)cc1", "note": "(centres undefined)", "z-score": -0.871}
{"smiles": "CCCC[C@H]1OB(O)C[C@H]2C1=C(COC)C[C@H]1C(=O)C=CC(=O)[C@H]12", "z-score": -3.25}
{"smiles": "COc1ccc([Si](C)(C)[C@H]2[C@H](CCn3cc([C@H](O)c4ccccc4)nn3)O[C@@]3(C(=O)N(c4ccccc4)c4ccccc43)[C@@H]2C)cc1", "z-score": -0.54}
{"smiles": "N#Cc1ccc(C(O)C2C=CC3C(=O)NC(=O)C3N2Nc2ccccn2)cc1", "note": "(centres undefined)", "z-score": 0.435}
{"smiles": "O=C1C2C=CC(C(O)c3cccs3)N(Nc3ccccc3)C2C(=O)N1c1ccccc1", "note": "(centres undefined)", "z-score": 0.473}
{"smiles": "CC(C)=CCN(C(=O)C#Cc1ccccc1)[C@H](CO)c1ccccc1", "z-score": -3.2}
{"smiles": "CCCC[C@@H]1C[C@H]1[C@@H](NC(=O)Cc1ccccc1)c1ccc(Cl)cc1", "z-score": -3.46}
{"smiles": "O=C1C2C=CC(C(O)c3ccc([N+](=O)[O-])cc3)N(Nc3ccccc3)C2C(=O)N1c1ccccc1", "note": "(centres undefined)", "z-score": 0.323}
